Assay results from the supplement of paper PMC11732987, “Enantioselective OTUD7B fragment discovery through chemoproteomics screening and high-throughput optimisation” (Communications Chemistry, 2025).

Columns and labels:
Test in all cases: log2 ratio of Biotin-Ahx-Ub-VS probe labelling (fragment/DMSO); higher = less target engagement (more negative = stronger competition), active = hit call of the paper (q ≤ 0.05, log2 ratio ≤ -1)
Details in all cases: compound concentration: 200 uM; treatment time: 3 h
USP42 = target: T1, USP42 (UniProt Q9H9J4)
T1 sequence (whole entry): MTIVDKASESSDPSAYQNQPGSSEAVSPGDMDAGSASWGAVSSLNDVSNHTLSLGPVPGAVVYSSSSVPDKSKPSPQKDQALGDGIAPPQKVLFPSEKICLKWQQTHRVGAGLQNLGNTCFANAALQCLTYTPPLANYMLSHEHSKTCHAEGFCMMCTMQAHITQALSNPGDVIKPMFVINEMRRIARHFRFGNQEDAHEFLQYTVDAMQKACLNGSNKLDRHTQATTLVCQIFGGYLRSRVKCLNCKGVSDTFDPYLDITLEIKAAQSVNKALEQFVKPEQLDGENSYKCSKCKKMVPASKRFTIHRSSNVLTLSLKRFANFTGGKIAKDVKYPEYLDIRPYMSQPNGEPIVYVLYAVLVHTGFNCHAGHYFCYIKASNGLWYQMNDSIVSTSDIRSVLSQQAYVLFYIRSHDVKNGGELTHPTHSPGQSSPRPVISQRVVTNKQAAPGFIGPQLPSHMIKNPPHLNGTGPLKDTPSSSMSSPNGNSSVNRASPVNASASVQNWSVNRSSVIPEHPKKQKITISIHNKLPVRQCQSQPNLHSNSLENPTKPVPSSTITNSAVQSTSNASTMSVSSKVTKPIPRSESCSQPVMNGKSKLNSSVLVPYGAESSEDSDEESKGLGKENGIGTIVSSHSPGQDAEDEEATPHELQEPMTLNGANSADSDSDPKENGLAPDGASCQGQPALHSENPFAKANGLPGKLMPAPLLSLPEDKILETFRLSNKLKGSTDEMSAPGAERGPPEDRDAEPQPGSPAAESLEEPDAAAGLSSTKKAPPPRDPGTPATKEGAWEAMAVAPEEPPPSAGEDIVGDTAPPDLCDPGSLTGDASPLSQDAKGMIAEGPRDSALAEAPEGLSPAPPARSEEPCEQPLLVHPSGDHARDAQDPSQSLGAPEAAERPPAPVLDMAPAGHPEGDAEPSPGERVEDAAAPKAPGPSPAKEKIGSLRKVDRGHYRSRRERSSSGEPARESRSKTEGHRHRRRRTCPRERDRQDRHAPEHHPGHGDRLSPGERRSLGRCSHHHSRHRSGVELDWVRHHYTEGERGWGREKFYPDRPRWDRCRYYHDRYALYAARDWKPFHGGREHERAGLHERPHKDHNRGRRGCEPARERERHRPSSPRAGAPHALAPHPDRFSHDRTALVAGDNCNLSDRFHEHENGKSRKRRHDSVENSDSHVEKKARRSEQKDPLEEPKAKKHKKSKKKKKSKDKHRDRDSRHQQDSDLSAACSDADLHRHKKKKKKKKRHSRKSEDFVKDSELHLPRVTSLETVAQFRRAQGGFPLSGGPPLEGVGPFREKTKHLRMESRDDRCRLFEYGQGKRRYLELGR
In short: (§1)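 Labelled DUBs from HEK293T lysate were NeutrAvidin-enriched, digested with LysC and trypsin, and run by diaPASEF LC-MS/MS. Before that, each 495 µg sample in Tris/CHAPS/IGEPAL buffer with protease inhibitors was treated in triplicate with fragment at 200 µM or vehicle for 3 h, then with Biotin-Ahx-Ub-VS at 0.5 µM final for 1 h. Values are average log2 ratios of fragment over vehicle by unpaired t-test, based on global-median-normalised Spectronaut label-free quantities from proteins with ≥2 unique peptides.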

USP46 = USP46 (UniProt P62068)
In short: as §1

USP47 = target: T2, USP47 (UniProt Q96K76)
T2 sequence (whole entry): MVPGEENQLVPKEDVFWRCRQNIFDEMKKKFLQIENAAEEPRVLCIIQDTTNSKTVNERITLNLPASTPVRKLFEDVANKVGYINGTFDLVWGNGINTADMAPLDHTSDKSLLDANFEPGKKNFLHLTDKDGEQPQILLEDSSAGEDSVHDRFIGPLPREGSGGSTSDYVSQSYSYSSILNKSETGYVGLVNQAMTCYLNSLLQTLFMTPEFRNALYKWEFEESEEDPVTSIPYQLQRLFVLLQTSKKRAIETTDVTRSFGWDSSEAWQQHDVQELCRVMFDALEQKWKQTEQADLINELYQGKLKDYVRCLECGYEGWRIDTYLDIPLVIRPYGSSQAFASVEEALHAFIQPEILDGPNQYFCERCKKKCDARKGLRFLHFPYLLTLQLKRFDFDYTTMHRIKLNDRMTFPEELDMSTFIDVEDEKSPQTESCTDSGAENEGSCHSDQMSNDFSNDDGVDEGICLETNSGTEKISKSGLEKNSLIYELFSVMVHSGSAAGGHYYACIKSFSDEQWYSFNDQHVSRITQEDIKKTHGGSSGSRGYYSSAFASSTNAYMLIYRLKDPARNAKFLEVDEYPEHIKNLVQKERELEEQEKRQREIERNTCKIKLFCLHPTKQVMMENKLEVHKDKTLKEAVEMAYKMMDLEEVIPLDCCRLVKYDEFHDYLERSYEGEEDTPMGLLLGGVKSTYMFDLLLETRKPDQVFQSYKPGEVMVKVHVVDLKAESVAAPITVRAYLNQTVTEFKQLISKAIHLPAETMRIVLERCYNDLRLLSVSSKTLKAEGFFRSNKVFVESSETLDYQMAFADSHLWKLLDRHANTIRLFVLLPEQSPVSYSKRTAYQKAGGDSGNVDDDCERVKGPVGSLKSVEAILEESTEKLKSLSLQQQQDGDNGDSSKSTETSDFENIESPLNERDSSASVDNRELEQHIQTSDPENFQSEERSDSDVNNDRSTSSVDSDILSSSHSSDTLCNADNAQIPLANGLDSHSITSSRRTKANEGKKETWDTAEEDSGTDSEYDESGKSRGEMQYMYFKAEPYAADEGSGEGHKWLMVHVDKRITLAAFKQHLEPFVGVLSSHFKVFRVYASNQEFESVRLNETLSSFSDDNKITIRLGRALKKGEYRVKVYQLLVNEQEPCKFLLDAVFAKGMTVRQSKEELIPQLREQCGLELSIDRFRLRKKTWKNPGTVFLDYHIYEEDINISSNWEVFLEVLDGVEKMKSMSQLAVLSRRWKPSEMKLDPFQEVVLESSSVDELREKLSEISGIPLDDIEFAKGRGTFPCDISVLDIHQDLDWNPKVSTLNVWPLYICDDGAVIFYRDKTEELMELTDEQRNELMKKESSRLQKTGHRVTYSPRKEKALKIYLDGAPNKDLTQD
In short: as §1

USP48 = target: T3, USP48 (UniProt Q86UV5)
T3 sequence (whole entry): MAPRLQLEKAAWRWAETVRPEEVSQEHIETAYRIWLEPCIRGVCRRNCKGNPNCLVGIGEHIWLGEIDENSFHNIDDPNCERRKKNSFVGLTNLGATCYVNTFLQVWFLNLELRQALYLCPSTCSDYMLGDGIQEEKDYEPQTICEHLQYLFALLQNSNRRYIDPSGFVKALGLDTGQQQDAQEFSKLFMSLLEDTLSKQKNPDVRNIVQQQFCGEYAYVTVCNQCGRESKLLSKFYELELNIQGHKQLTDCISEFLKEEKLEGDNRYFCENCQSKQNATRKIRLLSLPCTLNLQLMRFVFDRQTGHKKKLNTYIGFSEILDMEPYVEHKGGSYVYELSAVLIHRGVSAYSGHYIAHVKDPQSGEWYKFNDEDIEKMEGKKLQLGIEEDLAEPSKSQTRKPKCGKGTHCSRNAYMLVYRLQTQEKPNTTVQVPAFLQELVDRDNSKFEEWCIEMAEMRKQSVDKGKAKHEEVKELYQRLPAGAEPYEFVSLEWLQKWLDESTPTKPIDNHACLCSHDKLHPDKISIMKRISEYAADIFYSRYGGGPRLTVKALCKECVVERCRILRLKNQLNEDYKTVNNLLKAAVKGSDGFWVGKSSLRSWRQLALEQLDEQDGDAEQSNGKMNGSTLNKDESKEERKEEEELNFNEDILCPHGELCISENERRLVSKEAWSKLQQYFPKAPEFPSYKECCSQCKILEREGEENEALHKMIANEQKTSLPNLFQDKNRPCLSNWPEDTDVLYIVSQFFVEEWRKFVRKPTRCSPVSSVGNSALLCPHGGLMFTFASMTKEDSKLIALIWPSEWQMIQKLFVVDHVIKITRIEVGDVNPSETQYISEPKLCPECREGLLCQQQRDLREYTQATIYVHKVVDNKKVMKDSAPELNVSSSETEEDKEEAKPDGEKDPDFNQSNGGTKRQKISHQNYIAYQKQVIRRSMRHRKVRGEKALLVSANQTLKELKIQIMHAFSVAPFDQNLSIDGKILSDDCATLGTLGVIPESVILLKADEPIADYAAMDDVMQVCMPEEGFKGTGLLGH
In short: as §1

USP5 = target: T4, USP5 (UniProt P45974)
T4 sequence (whole entry): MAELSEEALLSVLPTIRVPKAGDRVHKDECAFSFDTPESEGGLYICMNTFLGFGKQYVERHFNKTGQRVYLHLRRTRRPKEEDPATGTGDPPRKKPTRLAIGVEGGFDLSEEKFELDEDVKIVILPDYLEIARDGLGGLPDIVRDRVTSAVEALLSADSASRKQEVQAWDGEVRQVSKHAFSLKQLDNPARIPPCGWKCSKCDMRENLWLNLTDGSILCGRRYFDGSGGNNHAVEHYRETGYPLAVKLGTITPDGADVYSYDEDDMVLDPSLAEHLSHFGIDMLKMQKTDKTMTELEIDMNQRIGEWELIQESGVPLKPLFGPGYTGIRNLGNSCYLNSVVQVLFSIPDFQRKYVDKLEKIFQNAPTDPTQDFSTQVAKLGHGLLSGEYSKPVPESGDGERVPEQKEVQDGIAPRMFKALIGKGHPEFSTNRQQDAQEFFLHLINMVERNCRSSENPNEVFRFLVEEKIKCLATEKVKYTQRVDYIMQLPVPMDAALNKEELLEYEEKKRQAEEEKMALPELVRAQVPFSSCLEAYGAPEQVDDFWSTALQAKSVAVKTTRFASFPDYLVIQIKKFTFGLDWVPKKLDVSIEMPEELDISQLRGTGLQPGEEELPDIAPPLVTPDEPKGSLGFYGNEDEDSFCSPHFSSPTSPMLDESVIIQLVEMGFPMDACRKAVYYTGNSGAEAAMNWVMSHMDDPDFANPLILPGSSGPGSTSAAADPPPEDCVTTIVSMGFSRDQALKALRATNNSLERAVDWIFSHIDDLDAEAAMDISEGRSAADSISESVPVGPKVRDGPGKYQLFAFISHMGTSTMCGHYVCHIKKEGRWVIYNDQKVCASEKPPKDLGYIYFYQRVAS
In short: as §1

USP54 = USP54 (UniProt Q70EL1)
In short: as §1

USP7 = USP7 (UniProt Q93009)
In short: as §1

USP8 = target: T5, USP8 (UniProt P40818)
T5 sequence (whole entry): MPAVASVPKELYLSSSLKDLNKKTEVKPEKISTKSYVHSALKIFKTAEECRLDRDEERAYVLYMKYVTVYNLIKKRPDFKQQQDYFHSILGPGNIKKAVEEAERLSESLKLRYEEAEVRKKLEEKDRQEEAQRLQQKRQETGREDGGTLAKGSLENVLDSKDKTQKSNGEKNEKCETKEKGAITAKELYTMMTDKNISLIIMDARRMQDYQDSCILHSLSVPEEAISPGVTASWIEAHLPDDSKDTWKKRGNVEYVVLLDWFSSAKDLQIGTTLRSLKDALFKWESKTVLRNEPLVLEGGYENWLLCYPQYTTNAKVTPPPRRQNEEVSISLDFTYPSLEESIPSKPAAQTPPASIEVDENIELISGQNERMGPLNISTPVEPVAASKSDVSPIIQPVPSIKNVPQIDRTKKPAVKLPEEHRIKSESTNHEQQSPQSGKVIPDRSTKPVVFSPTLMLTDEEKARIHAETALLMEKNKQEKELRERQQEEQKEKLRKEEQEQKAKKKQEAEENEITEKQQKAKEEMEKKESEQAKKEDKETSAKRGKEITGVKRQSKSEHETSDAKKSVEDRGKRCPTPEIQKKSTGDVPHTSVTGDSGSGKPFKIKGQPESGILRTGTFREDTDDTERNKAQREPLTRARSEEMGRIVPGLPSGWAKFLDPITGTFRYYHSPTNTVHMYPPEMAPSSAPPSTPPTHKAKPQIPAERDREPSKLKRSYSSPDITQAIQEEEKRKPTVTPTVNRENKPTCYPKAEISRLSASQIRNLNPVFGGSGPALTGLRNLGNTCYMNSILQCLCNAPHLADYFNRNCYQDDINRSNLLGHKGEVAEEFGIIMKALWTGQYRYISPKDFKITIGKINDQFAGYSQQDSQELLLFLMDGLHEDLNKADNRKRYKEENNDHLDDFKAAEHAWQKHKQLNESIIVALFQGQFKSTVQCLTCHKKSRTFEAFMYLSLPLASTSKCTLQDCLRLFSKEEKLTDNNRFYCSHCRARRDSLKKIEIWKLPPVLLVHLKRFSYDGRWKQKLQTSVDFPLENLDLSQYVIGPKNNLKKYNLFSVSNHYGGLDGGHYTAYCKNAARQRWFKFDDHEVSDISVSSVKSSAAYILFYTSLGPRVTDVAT
In short: as §1

Measured: log2 ratio of Biotin-Ahx-Ub-VS probe labelling

USP7, sequence (Q93009 whole entry, looked up): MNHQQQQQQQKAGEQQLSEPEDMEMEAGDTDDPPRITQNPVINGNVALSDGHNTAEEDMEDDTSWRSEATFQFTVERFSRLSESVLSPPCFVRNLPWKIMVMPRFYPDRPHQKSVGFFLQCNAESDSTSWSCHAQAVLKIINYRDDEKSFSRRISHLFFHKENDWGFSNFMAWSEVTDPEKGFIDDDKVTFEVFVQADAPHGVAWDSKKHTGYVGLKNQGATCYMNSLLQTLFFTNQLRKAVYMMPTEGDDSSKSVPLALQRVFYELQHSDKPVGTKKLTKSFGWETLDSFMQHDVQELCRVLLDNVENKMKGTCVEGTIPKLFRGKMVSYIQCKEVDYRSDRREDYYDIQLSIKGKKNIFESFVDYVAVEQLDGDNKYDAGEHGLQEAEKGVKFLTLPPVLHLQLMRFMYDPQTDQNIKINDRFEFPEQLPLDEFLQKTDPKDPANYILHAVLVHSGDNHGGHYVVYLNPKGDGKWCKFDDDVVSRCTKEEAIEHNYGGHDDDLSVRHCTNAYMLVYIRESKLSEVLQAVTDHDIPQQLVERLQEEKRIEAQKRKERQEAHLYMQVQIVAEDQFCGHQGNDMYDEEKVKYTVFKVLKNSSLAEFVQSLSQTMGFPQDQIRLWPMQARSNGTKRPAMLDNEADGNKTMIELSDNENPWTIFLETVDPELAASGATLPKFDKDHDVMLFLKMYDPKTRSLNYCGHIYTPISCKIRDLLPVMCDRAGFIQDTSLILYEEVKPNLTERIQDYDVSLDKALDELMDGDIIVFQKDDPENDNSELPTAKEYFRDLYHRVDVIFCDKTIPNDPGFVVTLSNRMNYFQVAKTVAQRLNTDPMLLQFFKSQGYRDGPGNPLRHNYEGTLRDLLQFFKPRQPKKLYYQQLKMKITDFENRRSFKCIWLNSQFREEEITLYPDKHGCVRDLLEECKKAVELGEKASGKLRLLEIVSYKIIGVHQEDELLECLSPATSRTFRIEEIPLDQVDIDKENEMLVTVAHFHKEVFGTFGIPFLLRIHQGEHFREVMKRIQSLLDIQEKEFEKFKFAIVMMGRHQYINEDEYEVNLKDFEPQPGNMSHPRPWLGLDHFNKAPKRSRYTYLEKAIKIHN
USP46, sequence (P62068 whole entry): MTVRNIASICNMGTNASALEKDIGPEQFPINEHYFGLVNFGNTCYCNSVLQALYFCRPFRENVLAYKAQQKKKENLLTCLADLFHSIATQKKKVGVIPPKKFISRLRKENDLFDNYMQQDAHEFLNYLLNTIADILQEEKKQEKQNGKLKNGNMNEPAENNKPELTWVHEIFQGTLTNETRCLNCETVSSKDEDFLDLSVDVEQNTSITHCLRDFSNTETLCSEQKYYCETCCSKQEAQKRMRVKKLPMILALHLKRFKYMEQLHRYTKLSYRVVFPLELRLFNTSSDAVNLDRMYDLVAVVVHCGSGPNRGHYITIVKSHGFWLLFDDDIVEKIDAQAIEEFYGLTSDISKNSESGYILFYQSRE
USP54, sequence (Q70EL1 whole entry): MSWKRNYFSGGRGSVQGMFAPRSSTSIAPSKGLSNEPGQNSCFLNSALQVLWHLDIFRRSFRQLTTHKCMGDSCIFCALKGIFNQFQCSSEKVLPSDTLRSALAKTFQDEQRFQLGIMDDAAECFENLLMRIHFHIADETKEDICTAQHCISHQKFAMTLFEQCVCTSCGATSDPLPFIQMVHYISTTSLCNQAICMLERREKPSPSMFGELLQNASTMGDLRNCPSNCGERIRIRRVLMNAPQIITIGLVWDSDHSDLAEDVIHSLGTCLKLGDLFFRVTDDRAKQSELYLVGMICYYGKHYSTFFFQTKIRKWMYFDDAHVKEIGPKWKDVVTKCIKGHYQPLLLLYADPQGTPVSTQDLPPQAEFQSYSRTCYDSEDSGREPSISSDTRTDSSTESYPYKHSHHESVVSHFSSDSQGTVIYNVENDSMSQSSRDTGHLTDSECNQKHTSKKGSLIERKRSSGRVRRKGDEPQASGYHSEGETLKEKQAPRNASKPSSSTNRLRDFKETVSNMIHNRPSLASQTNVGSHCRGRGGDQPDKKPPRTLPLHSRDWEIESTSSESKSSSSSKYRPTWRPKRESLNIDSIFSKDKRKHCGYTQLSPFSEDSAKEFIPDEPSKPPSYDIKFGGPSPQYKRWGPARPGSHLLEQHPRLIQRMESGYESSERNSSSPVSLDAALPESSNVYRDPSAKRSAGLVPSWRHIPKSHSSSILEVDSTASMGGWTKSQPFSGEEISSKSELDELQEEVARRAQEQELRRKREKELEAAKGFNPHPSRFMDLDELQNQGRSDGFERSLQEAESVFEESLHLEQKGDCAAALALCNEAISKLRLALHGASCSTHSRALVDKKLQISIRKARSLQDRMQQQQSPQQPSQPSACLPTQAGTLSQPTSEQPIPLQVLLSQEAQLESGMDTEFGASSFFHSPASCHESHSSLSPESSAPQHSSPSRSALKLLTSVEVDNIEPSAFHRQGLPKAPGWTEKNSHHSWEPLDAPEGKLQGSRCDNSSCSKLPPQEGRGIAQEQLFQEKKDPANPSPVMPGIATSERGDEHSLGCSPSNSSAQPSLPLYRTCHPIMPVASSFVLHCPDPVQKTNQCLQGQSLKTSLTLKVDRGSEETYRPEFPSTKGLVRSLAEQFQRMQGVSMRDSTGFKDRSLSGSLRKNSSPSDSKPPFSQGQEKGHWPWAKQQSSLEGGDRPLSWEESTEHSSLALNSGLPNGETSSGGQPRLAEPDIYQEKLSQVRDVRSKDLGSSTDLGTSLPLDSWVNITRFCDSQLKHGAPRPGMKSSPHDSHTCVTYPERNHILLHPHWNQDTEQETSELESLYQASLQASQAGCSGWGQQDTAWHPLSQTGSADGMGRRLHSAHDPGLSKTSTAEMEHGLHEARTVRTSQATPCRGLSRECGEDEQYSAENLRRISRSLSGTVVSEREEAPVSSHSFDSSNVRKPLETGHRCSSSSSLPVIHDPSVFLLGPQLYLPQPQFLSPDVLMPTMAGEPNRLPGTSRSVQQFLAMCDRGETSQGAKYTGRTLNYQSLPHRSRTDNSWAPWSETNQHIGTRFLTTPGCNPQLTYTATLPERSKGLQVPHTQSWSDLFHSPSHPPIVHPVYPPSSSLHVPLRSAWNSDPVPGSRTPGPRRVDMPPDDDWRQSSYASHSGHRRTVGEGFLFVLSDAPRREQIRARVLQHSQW

O=C(CCl)NC1CCOc2ccccc21 (stereo not drawn)
inactive: USP42 0.184 | USP46 -0.506 | USP47 -0.268 | USP48 -0.603 | USP5 -0.575 | USP54 0.931 | USP7 -0.739 | USP8 -0.69
